Screening results as filed in PubChem BioAssay.
Only some compounds are listed: those with a hit (about 4.7% of all), similar ones and a draw of the others.
TRHR PAM: allosteric enhancers of human TRH receptor; P34981; TRHR cells, fluo-8 calcium fluorescence, EC20 TRH enhancement; enhancement, % at 2 µM; 360,000 compounds, 0.66% hits; AID 493056; in the data active means enhancement above about 30%; further: 0% is about no effect
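Enhancer read-out: after compound pinning and an initial kinetic agonist-mode read, an EC20 of TRH (10 nM final) was injected and fluo-8 calcium signal (Ex 480/Em 530) followed at 1 s/cycle for 100 cycles in TRHR-expressing cells.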
TRHR agonist: agonists of human TRH receptor. P34981. TRHR cells, calcium flux fluo-8, FDSS agonist mode. activation, % at 2 µM. 360,000 compounds, 0.18% hits; further: 0% is about no effect
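TRHR-expressing cells loaded with fluo-8 calcium dye; 23 nL library compound pin-transferred, kinetic FDSS fluorescence (Ex 480/Em 530) recorded about 180 s for agonist-induced calcium release, before a 10 nM TRH EC20 addition for potentiator mode.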
D1 potentiator: potentiators of human D1 dopamine receptor. AID 504651. potentiation, % at 10 µM. 360,000 compounds, 0.036% hits. HEK293 TREx D1 cells, calcium flux, dopamine EC20 potentiation. P21728; in the data active means potentiation above about 30%; further: 0% is about no effect
Target sequence (P21728 whole entry, looked up): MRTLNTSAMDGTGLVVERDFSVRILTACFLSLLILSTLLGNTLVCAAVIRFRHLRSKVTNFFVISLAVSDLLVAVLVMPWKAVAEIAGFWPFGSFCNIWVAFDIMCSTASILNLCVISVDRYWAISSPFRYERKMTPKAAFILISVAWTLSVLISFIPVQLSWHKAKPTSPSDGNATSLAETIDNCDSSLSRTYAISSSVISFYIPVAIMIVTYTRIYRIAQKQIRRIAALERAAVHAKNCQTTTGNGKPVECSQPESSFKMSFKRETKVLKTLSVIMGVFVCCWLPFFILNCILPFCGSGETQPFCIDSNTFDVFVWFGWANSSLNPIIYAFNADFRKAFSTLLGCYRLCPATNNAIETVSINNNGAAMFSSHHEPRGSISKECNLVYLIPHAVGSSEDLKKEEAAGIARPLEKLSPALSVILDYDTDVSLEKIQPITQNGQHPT
D1 antag: blocks dopamine activation of the human D1 receptor | P21728 | HEK293 TREx D1 cells, calcium flux, dopamine EC80; hits give low values | activity change, negative = inhibition, % at 10 µM | 360,000 compounds, 3.2% hits; in the data active means activity change below about -30%; further: on the % scale 0 is the no-effect control and ±100 the full control effect
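Inducible Hek293 Trex D1 cells (tetracycline, overnight, 30 C). Calcium dye 30–90 min RT. Antagonist mode: EC80 dopamine added after 180 s compound read.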
D1 agonist: activates the human D1 dopamine receptor. P21728. 360,000 compounds, 1% hits. activation, % at 2 µM. HEK293 T-REx D1 cells, calcium flux, agonist mode; further: 0% is about no effect
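Agonism was scored from calcium flux recorded over 180 s (1 read/s) after pintool compound addition, following a 10-cycle baseline. Cells were inducible force-coupled HEK293 TREx D1, plated overnight at 30 C and loaded with no-wash calcium dye.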
An asterisk follows results filed as active; / = not tested or not shown; ! = repeats disagree. Unless noted, no stated cut-off is given here; in the data, active means activation above about 30%; inactive means the rest.

SMILES	TRHR PAM	TRHR agonist	D1 potentiator	D1 antag	D1 agonist
COc1ccc(NCc2nnc(SCC(=O)Nc3nc(-c4ccccc4)cs3)n2-c2ccccc2)cc1	3	1	-3	-60*	0
Cn1c(C(N)=O)cnc1Sc1ncc(C(F)(F)F)cc1Cl	0	0	-6	-47*	5
Cc1ccc(CNC(=O)CSCc2ccc(F)cc2)cc1	-5	0	-1	-36*!	1
CCOC(=O)Cn1c(=O)oc2cc(S(=O)(=O)Nc3ccc(F)cc3)ccc21	4	0	0	-66*	77*
CCO[C@@H]1OC(C(=O)N2CCN(C)CC2)=C[C@H](C2CCCCC2)[C@H]1CCCO	1	0	-3	2	-4
COc1ccccc1NC(=S)N(Cc1cccs1)C1CCCC1	3	0	-1	-4	0
COc1ccc(CNC(=O)C2CCN(S(=O)(=O)c3ccc4c(c3)CCCN4C(C)=O)CC2)cc1	-4	0	-1	7	0
COc1ccc(C2=Nc3ccccc3N(CC(=O)Nc3cccc(C(C)=O)c3)C(=O)C2)cc1	8	-1	-4	-3	13
Cc1onc(-c2ccccc2)c1C(=O)Nc1ncc([N+](=O)[O-])s1	-4	1	-8	-32*	43*
CC(=O)Nc1ccc2nc3c(=O)n(C)c(=O)n(C)c3nc2c1	2	5	-3	-5	34*
CC(OC(=O)c1ccc(NC(=O)CC#N)cc1)C(=O)NCCC1=CCCCC1 (stereo not given)	-5	1	-2	-1	2
Cn1c(=O)c2c(nc3n(-c4ccc(O)cc4)c(-c4ccc(Br)cc4)cn23)n(C)c1=O	2	1	0	9	1
Cc1ccc(C(=O)Nc2cc(Cl)ccc2-n2cncn2)o1	36*	0	-7	8	3
CNC(=S)N/N=C(\C)c1ccc(-n2ccnc2)cc1	8	-1	-4	-9	0
COc1ccc(NC(=O)CCN2CCN(c3ccccc3F)CC2)c(OC)c1	-8	0	-26	-36*	1
CCOc1cc(C(=S)N2CCOCC2)ccc1OS(=O)(=O)c1ccc(NC(C)=O)cc1	-3	1	-5	-33*	7
Cc1ccc(S(=O)(=O)CC(=O)c2ccccc2)cc1	0	1	-2	-2	3
COc1ccc2[nH]c(=O)c(CN(C(=O)c3cccc(Cl)c3)c3cccc(C)c3)cc2c1	-6	0	0	-1	0
CCCOc1ccc(C2C(=O)N(C3CCCCCC3)CC(=O)N2CCC2=CCCCC2)cc1OC (stereo not given)	-2	0	-1	6	-1
Fc1ccc2[nH]c3c(NCc4ccccc4)ncnc3c2c1	-3	8	-10	-40*	26
COc1ccc(-c2cn3nc(N4CCCC(C(=O)NCc5ccc(Cl)cc5)C4)sc3n2)cc1 (stereo not given)	0	0	-2	-1	2
Cc1c(Cl)cccc1NC(=O)C(=O)NCCc1csc(-c2ccc(C(F)(F)F)cc2)n1	3	1	5	12	4
COc1ccc(/C=C2\CCc3c2nc2ccccc2c3C(=O)O)cc1OC	4	2	-2	22	2
Cc1cccc(-n2c(=O)c3c(c4cc(C)ccc4n3C)n(CC(=O)N3CCCC3)c2=O)c1	9	-1	0	12	-1
Cc1c(Cl)cccc1Nc1nc(N)nc(CSc2nc3ccccc3s2)n1	0	1	-2	-44*!	4
SMILES	TRHR PAM	TRHR agonist	D1 potentiator	D1 antag	D1 agonist
CCCCN(C)C(=O)C1CCC(CNS(=O)(=O)c2ccc3c(c2)CC(C)N3C(=O)C2CC2)CC1 (stereo not given)	-3	1	1	-43*	3
CCOC(=O)Cn1c(=O)n(C2CCCCC2)c2nc(-c3cccc(F)c3)nc(C(N)=O)c21	-1	0	-2	5	0
Cc1ccc(CNC(=O)CSCc2ccccc2)cc1	-6	-2	-5	-15	3
COc1cccc(C)c1NC(=O)C(OC(=O)CNC(=O)c1ccccc1)c1ccccc1 (stereo not given)	-5	0	-2	27	2
COc1cccc(NC(=O)N2CCC(n3nnc4ccccc43)CC2)c1	-7	0	-4	-47*	20
NC(=O)CN1C(=O)NC2(CCOc3ccccc32)C1=O (stereo not given)	8	2	5	-75*	-2
COc1ccc2c(c1)C(C)=CC(C)(C)N2S(=O)(=O)c1ccc(Br)cc1	-10	0	-2	-30*	2
Nc1ccc(C(=O)Nc2ccc(OC(F)(F)C(F)F)c(NC(=O)c3ccc(N)cc3)c2)cc1	1	0	1	-32*	3
CCOc1ccc(N=C2NC(=O)C(CC(=O)Nc3ccccc3)S2)cc1 (stereo not given)	0	0	-3	-3	1
COc1ccccc1NC(=O)CCN1C(=O)C2CC=CCC2C1=O (stereo not given)	35*	0	1	8	0
Cn1ccsc1=NC(=O)c1ccccc1OC(F)F	-7	3	-8	-36*	0
COc1cccc(-n2c(SCC(N)=O)nc3c(oc4ccccc43)c2=O)c1	-4	-1	-4	10	-1
CN(c1ccccc1)S(=O)(=O)c1cccc(NC(=O)CCNC(=O)c2ccccc2)c1	-2	2	-10	-43*	0
Cc1onc(-c2ccccc2)c1C(=O)NNC(=S)NC(=O)c1ccc(Cl)cc1Cl	2	35*	16	58	308*
COc1ccc(CN(C)CC(=O)NC(=O)NCc2ccccc2)c(OC)c1	1	-1	-9	-55*	-1
Cc1ccc(C(=O)C(C)OC(=O)C2CCN(c3ccc(C(F)(F)F)cn3)CC2)cc1 (stereo not given)	-5	2	-6	-17	17
O=C(CCNS(=O)(=O)c1cccs1)NCc1ccccc1	7	0	-5	-3	1
Cc1ccc2c(nc3s/c(=C\c4ccc(-c5ccccc5C(=O)O)o4)c(=O)n32)c1C	9	54*	-3	-5	191*
CCn1c(/C=C/c2ccccc2)nc2ccccc21	-5	0	-10	-39*	-1
CCCCc1c(C)nc(Nc2ccc(OC)cc2)[nH]c1=O	7	0	-1	-37*	1
COc1cccc(CNC(=O)c2ccc(NC(=O)N3CCCCc4ccccc43)cc2)c1OC	-3	0	-8	-59*	4
Cc1ccsc1C1C(C#N)=C(N)N(N(C)C)C2=C1C(=O)CCC2 (stereo not given)	5	0	-2	-35*	7
CCc1ccc(NC(=O)c2sc3nc(C)c(C(=O)Nc4ccc(C)cc4C)c(-c4ccco4)c3c2N)cc1	1	6	3	-5	46*
Clc1ccc(CNc2cc(-c3ccccc3)nc3nncn23)cc1	4	1	-2	17	4
